Data reported in PubChem BioAssay (NCI).
This is part of a sample that, as a whole, favours compounds with a hit. Of some 83,000 tested, about 20% had one in any assay.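 Step 1: grow cells in 96-well plates. Step 2: add test compound at a single concentration. Step 3: incubate 48 h. Step 4: record percent growth.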 Calls of active or inactive are those of the source. How the source made its calls: active means growth percent below 10; inactive means the rest.

tested on: HCC-2998 colon; experiment: NCI-60 one-dose screen, 48 h (100 = growth as untreated, 0 = no growth, -100 = all killed); settings: 10 µM unless noted

Compound	growth
NC(=O)NCCO	102% (inactive)
Ic1cccs1	108% (inactive)
O=S1(=O)c2ccccc2Oc2ccccc21	106% (inactive)
CSc1nc2[nH]ncc2c(=O)[nH]1	108% (inactive)
CC(=O)NC(O)C(Cl)Cl (stereo not given)	98.4% (inactive)
COC(=O)c1cccc([N+](=O)[O-])c1	99.7% (inactive)
CC(CCC#N)(CCC#N)C(=O)c1ccccc1	101% (inactive)
O=C(NCc1ccccc1)c1cccc([N+](=O)[O-])c1	108% (inactive)
CC(CC(CCC(=O)O)(c1ccccc1)c1ccccc1)N(C)C (stereo not given)	106% (inactive)
Cc1ccc(C2CCCCC2)cc1Br	105% (inactive)
COC1OC(C(O)C(O)CO)C(O)C(O)C1O (stereo not given)	107% (inactive)
C=CCS(C)(=O)=O	108% (inactive)
C/C(=N\Nc1ccc([N+](=O)[O-])cc1[N+](=O)[O-])c1ccc(Br)cc1	99.4% (inactive)
CCOC(C=O)OCC	99.1% (inactive)
C/C(=N\O)c1ccccn1	109% (inactive)
CC(C)C(C)(C)C(=O)C(C)(C)C(C)(C)C	104% (inactive)
C=C(C)COc1ccc(C(C)(C)C)cc1	111% (inactive)
CCN(C(=O)Nc1ccccc1Cl)c1ccccc1	111% (inactive)

Compound	growth
CCN(C(C)=O)c1ccc([N+](=O)[O-])cc1	97.8% (inactive)
NNc1ncccn1	102% (inactive)
O=C(O)c1ccc([N+](=O)[O-])cc1S(=O)(=O)O	97.8% (inactive)
CC(C)C1CCC(C)C(O)C1 (stereo not given)	109% (inactive)
CC(=O)Oc1c(Cl)cccc1-c1ccccc1	102% (inactive)
C/C(=N\N=C(/C)c1cccc([N+](=O)[O-])c1)c1cccc([N+](=O)[O-])c1	98% (inactive)
CCCNS(=O)(=O)c1ccc(Cl)cc1	98.9% (inactive)
CC(C)C(=O)OCCOc1ccc(C(C)(C)C)cc1	111% (inactive)
COc1cccc(C(=O)O)c1OC	98.6% (inactive)
CC(C)(N)CO[C@H]1C[C@H]2CC[C@@]1(C)C2(C)C	102% (inactive)
OCCc1ccc(Cl)cc1	110% (inactive)
O=C(Nc1cccc(Cl)c1)c1ccc(Cl)cc1Cl	106% (inactive)
C1C[S+]2CC[S+]1CC2	105% (inactive)
O=C(Oc1ccccc1Cl)c1ccc(Cl)cc1Cl	102% (inactive)
NNc1ncnc2c1ncn2C1OC(CO)C(O)C1O (stereo not given)	48.9% (inactive)
Cc1[nH]nc(C(N)=O)c1[N+](=O)[O-]	106% (inactive)
CCCCCC(=O)OCCC1CCCCC1	99.1% (inactive)
